GPR151 ag = human GPR151 activation. Q8TDV0. PathHunter beta-arrestin GPR151 cells, luminescence. activation, % at 11.2 µM. hit rate 1% among 650,000. AID 1508602; in the data active means activation above about 4.9%;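 further: 0% = median of compound wells and 100% = cells with positive control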
FBW7 act = activators of human E3 ligase FBW7; AlphaScreen FBW7–phospho-cyclin E peptide binding, activator screen; normalized activity (activation), % at 26.1 µM; hit rate 0.13% among 650,000; AID 1259310; in the data active means normalized activity above about 1.9%;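 further: purified mutant Fbw7 with reduced substrate affinity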
MITF primary = human MITF inhibition, primary screen. hit rate 0.91% among 650,000. inhibition, % at 2.6 µM. O75030. AlphaScreen MITF homodimerization, bead proximity signal; in the data active means inhibition above about 50%;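 further: 0% = vehicle wells with protein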
TEAD-YAP inh = TEAD-YAP interaction inhibition. HEK-TIYL cells, TEAD-Gal4/YAP UAS-luciferase luminescence. inhibition, % at 9.12 µM. hit rate 1.4% among 640,000; in the data active means inhibition above about 32%;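 further: 0% = median of test compound wells and 100% = reference inhibitor wells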
MITF inh conf = human MITF inhibition, confirmation. inhibition, % at 2.6 µM. shares compounds with MITF primary. AID 1259372. hit rate 16% among 4,700. AlphaScreen MITF homodimerization, biotin/His-MITF beads;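 active means inhibition above a cutoff derived from the DMSO control wells, cut at about 28% in these data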;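 further: 0% = MITF dimer wells with DMSO only; inhibitors lower the bead chemiluminescence by keeping MITF from dimerizing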
AlphaScreen intf2 = AlphaScreen optical interference, counter-screen | shares compounds with MITF primary | LysRS AlphaScreen counterscreen, signal interference, triplicate | inhibition, % at 2.6 µM | hit rate 7.6% among 4,700 | AID 1259376;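 active means inhibition above a cutoff derived from the DMSO control wells, cut at about 30% in these data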
GPR151 conf act = human GPR151 activation, confirmation screen | shares compounds with GPR151 ag | GPR151 PathHunter beta-arrestin cells, luminescence, 90 min; % of EA-reagent control over plate median | activation, % at 11.2 µM | 6,700 tested, under 10 active;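 active means mean percent activation across replicates above the confirmation screen cutoff of 4.91%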
GPR119 ag = activates human GPR119 in a GPR151 counter-screen; hit rate 0.3% among 6,700; shares compounds with GPR151 ag; activation, % at 11.2 µM; GPR119 PathHunter beta-arrestin cells, luminescence, 90 min; 0 = compound-well median, 100 = enzyme-acceptor control; AID 1508611;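 active means mean percent activation in the counterscreen above 29.09%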;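 further: counterscreen on off-target GPR119 to flag nonselective hits from the GPR151 activator screen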
Active calls of the source: *; x = no result shown. An excerpt weighted towards active compounds, which were near 3.5% of everything screened.

SMILES	GPR151 ag	FBW7 act	MITF primary	TEAD-YAP inh	MITF inh conf	AlphaScreen intf2	GPR151 conf act	GPR119 ag
C=CCC1(CC=C)CCCCN1C(=O)CC1C(=O)NCCN1Cc1ccoc1 (configuration not stated)	6.4*	0	80*	2	0	-1	0	-9
N#C/C(=C/Nc1ccc(F)c([N+](=O)[O-])c1)c1nc(-c2ccccc2)cs1	3	0	11	7	x	x	x	x
Clc1cccc(CN2CCOCC2)c1Cl	9.9*	0	60*	2	-6	-8	0	6
CCc1ccccc1N1CCN(S(=O)(=O)c2ccc(F)c(OC)c2)CC1	2	0	8	5	x	x	x	x
CCOc1cc(C=O)ccc1OCc1ccc(C(=O)OC)o1	1	0	-2	-2	x	x	x	x
COc1cc(C(=O)N2CCN(Cc3ccccc3C(F)(F)F)CC2)cc(OC)c1OC	12*	0	59*	6	3	10	1	26
CC1=C(C(=O)OC(C)C)C(c2cccc(Oc3ccccc3)c2)C(C(=O)OC(C)C)=C(C)N1	-1	0	-6	7	x	x	x	x
Cc1ccc(OCCCN2CCN(C)CC2)c([N+](=O)[O-])c1	5.2*	0	76*	11	-7	-4	0	-6
COc1ccc(CCNC(=O)c2ccc3nc(Nc4cc(OC)c(OC)c(OC)c4)sc3c2)cc1	1	0	0	-13	x	x	x	x
CCN1CCN(CCOc2ccc(Cl)c(C)c2C)CC1	7.7*	0	75*	0	13	11	1	1
COc1ccc(CN2CCN(Cc3cc(OC)cc(OC)c3)CC2)cc1	17*	0	77*	-1	-6	1	-1	-13
CC(=O)Oc1ccc(-c2csc(Nc3cccc(O)c3)n2)cc1	-1	0	1	-29	x	x	x	x
CN1CCN(Cc2cn[nH]c2-c2ccc(Cl)cc2)CC1	0	1	38	4	x	x	x	x
COc1cc(CN2CCN(Cc3ccc(Br)cc3)CC2)cc(OC)c1	6.1*	0	82*	-5	11	6	-1	-10
CCCN(CC1CC1)C(=O)C1CCN(Cc2ccc(C)cc2)CC1	5.2*	0	53*	3	12	7	-1	-2
Cc1ccc(-c2c3c(nc4sc(C(=O)Nc5ccccc5)c(N)c24)CCCC3)cc1	-2	0	-17	2	x	x	x	x
COC(=O)CSC1=C(C#N)C(c2ccccc2C)CC(=O)N1 (configuration not stated)	-1	0	-9	7	x	x	x	x
Cc1ccccc1C1NC(=S)NC2=C1C(=O)CC(C)(C)C2 (configuration not stated)	-1	0	18	7	x	x	x	x
COc1ccccc1N=C1NN=C(c2ccccc2OC)CS1	-1	0	0	-13	x	x	x	x
O=C(C1CC1)N1CCc2cc(S(=O)(=O)NCc3ccc4c(c3)OCO4)ccc21	1	0	4	-5	x	x	x	x
CCc1cc(OCCN2CCN(CC)CC2)ccc1Cl	7.0*	0	70*	-1	8	17	-1	-9
CCOC(=O)c1cc2c3c(c1)C1C=CCC1C(c1ccc(F)cc1)N3CC1CC=CC21 (configuration not stated)	-2	0	6	5	x	x	x	x
COc1cc(OC)c(OC)cc1CN1CCC(N2CCCCC2)CC1	6.1*	0	60*	-7	20	17	0	10
O=C(NCCc1ccc(Cl)cc1)C1CN(C(=O)c2ccc(F)c(F)c2)C1	1	0	9	6	x	x	x	x
Brc1c(OCCCN2CCNCC2)ccc2ccccc12	18*	0	56*	-18	6	-1	0	-5
O=C(CN1CCC(N2CCCCC2)CC1)Nc1ccccc1O	5.7*	0	52*	2	8	3	0	-2
COCCNc1nc(-c2ccc(OC)cc2)ccc1C(=O)N1CCN(C)CC1	0	0	-12	-6	x	x	x	x
CCN1CCN(CC#CCOc2ccccc2OC)CC1	9.7*	0	82*	7	8	13	-1	-10
COC(=O)c1c(S(=O)(=O)NC2CC2)sc2c1CCN(Cc1ccc(Cl)cc1)C2	-1	0	6	4	x	x	x	x
CCc1ccc(CN2CCN(Cc3ccc4c(c3)c3ccccc3n4CC)CC2)cc1	5.8*	0	70*	-3	8	3	0	6

Source: PubChem BioAssay
